Bioassay records from PubChem BioAssay.
SMN2 splice enh: enhancers of SMN2 splice variant expression | HEK293 SMN2-luciferase splicing reporter, luminescence, 30-36 h | Potency, µM (highest dose often 46.1 µM), without a hit: at the highest dose activity change, positive = activation, actives largely listed as activators | 210,000 compounds, 2.8% hits; further: % of control where 0% means no effect; nearly all actives have a fitted effect of over 55% in size
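HEK293 cells carry an SMN2 minigene-luciferase reporter in which exon 7 inclusion puts luciferase in frame. Cells were seeded at 2000 cells/well, attached for 10-12 hours, then exposed to compounds for 30-36 hours at 37C before ONE-Glo luminescence.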
ELG1 genotox: inducers of genotoxicity in HEK293T ELG1-luciferase cells. HEK293T ELG1-luciferase reporter, luminescence, 16 h. Potency, µM (titrated, usually from 46 µM), for inactives: at the top dose activity change, positive = activation, actives largely listed as activators. 330,000 compounds, 1.3% hits. AID 504466; further: % of control where 0% means no effect; nearly all actives have a fitted effect of over 60% in size
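Screening used a luciferase reporter fused to human ELG1 in HEK293T cells. Luminescence was read on a CCD plate imager after 16 hr exposure and 30 min ONE-Glo incubation.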
Rab9 promoter act: activates the Rab9 promoter. Huh7 Rab9 promoter-luciferase reporter, luminescence, 24 h. Potency, µM (series often up to 9.22 µM), for the others: at the top dose activation, negative = inhibition, hits mostly activators. 320,000 compounds, 2.8% hits; further: % of control where 0% means no effect; nearly all actives have a fitted effect of over 60% in size
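Huh7 reporter line, Rab9 promoter upstream of luciferase. Compound exposure 24 h at 37 °C in reduced-serum medium with 10% FBS. Read-out: luminescence.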
FLuc modulator: firefly luciferase modulation, counter-screen for miR-21 project. Potency, µM (series often up to 57.5 µM), for inactives: top-dose activity change, negative = inhibition, usual class: inhibitors. 360,000 compounds, 6.9% hits. purified FLuc, Km substrates, luminescence inhibition. P08659;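 further: plate controls were vehicle for no effect and reference inhibitor for full effect; nearly all actives have a fitted effect of over 55% in size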
Target sequence (P08659 whole entry, looked up): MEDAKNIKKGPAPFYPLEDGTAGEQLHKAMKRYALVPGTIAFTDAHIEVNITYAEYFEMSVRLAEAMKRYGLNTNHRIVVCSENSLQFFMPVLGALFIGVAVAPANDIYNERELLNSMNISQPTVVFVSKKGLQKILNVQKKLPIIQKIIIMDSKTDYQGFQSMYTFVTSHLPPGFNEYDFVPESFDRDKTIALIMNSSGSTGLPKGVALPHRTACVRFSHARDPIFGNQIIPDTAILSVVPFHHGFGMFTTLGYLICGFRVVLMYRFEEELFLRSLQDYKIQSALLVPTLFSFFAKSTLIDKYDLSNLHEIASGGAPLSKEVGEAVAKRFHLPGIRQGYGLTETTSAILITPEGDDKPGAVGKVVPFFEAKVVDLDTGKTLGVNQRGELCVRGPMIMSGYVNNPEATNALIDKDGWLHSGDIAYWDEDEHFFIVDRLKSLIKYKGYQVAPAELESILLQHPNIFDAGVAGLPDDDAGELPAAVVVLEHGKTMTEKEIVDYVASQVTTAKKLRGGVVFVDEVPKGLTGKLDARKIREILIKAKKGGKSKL
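Biochemical qHTS of compounds, final roughly 60 µM downward over six points, against 10 nM purified firefly luciferase using Km concentrations of substrates (10 uM D-luciferin, 10 uM ATP) in Tris acetate pH 7.5 buffer; luminescence output.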
NPC1 promoter act: NPC1 promoter activation | Huh7 NPC1 promoter luciferase reporter, 24 h | Potency, µM (highest dose often 9.22 µM), for inactives: at the top dose activation, most hits filed as activators | 320,000 compounds, 2.4% hits; further: % of control where 0% means no effect; nearly all actives have a fitted effect of over 60% in size
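Luminescence from an NPC1 promoter-driven luciferase reporter in stably transfected Huh7 cells was measured after 24 h compound treatment at 37 °C, followed by 10 min ambient incubation with luciferase detection reagent.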
Active calls of the source: *; [ ] = another dose, or the depositor's remark. Hits are enriched below; roughly 7.4% of the tested compounds scored in any of these assays. The call rests on the fitted dose curve; in most records, active means well fitted curve in the direction sought with a large enough effect; inconclusive means small, poorly fitted or top-dose-only effect, or another doubt; inactive means no such curve, though single readings can be large; an effect the other way counts as inactive or inconclusive. Potency means the concentration at half of the fitted maximal effect.

Results for CC(C)(C)c1ccc(OCCC(=O)OCC(=O)NC2CC2)cc1 ?
ELG1 genotox: -1%; Rab9 promoter act: -8%; FLuc modulator: 15µM*; NPC1 promoter act: -4%

What do the screens show for `CCOC(=O)c1sc2nc(-c3cccnc3)ccc2c1N`?
ELG1 genotox: 2.6µM*; Rab9 promoter act: 0.5µM*; FLuc modulator: 0.48µM*; NPC1 promoter act: 0.45µM*

How did COc1cc(OC)c(NC(=O)CCc2nc(-c3ccc(C)cc3)no2)cc1Cl do in these assays?
SMN2 splice enh: 11%; ELG1 genotox: 0%; Rab9 promoter act: 11%; FLuc modulator: 21µM*; NPC1 promoter act: 7%

What do the screens show for `Cc1ccc(-c2cc(C(=O)N/N=C\c3cnn(C)c3C)c3ccccc3n2)cc1C`?
SMN2 splice enh: 1%; ELG1 genotox: inconclusive; Rab9 promoter act: 25%; FLuc modulator: 0.67µM*; NPC1 promoter act: 12%

Results for COc1ccc(-c2noc(-c3ccco3)n2)cc1OC ?
SMN2 splice enh: 13µM*; FLuc modulator: 7.6µM*

Results for CCOC(=O)C1=C(C)NC(C)=C(C(=O)OCC)C1c1ccc(O)cc1 ?
SMN2 splice enh: 13µM*; ELG1 genotox: 14%; Rab9 promoter act: 12%; FLuc modulator: 3%; NPC1 promoter act: 0%

Results for O=C(NCc1ccc(Cl)cc1)c1cccc(NC(=O)c2ccccc2)c1 ?
SMN2 splice enh: -47%; ELG1 genotox: -12%; Rab9 promoter act: -1%; FLuc modulator: -16%; NPC1 promoter act: -4%

What do the screens show for `CC12CC3CC(C)(C1)CC(C(=O)N1CCN(C(=O)C4CCCO4)CC1)(C3)C2` (configuration not stated)?
ELG1 genotox: 1%; Rab9 promoter act: -1%; FLuc modulator: 0%; NPC1 promoter act: -1%

Results for COc1ccccc1-c1nc(-c2ccc(Br)o2)no1 ?
SMN2 splice enh: inconclusive; ELG1 genotox: inconclusive; Rab9 promoter act: 0.89µM*; FLuc modulator: 1.9µM*; NPC1 promoter act: 3.5µM*

Results for O=C(Cn1cccn1)N1CCCC(N2CCN(c3ccccc3F)CC2)C1 (configuration not stated) ?
ELG1 genotox: -2%; Rab9 promoter act: 7%; FLuc modulator: 1%; NPC1 promoter act: -3%

What do the screens show for `O=C(Nc1ccc(-c2cn3c(n2)SCC3)cc1)c1ccco1`?
ELG1 genotox: inconclusive; Rab9 promoter act: 0.89µM*; FLuc modulator: 8.5µM*; NPC1 promoter act: 2.5µM*

Results for O=C(NCCO)c1cc2c(s1)CCC2 ?
SMN2 splice enh: 17%; ELG1 genotox: -1%; Rab9 promoter act: -10%; FLuc modulator: 0%; NPC1 promoter act: -6%

Results for CC(=O)Nc1ccc(OC[C@@H](O)CNC(C)C)cc1 ?
SMN2 splice enh: 2%[20.6 µM]

What do the screens show for `CN(C(=O)CSC(=O)c1ccccc1)c1ccccc1`?
ELG1 genotox: -2%; Rab9 promoter act: -6%; FLuc modulator: inconclusive; NPC1 promoter act: -7%

Results for COc1cc(/C=N/NC(=O)c2cc(C)oc2C)ccc1OCc1ccccc1 ?
ELG1 genotox: -1%; Rab9 promoter act: -3%; FLuc modulator: inconclusive; NPC1 promoter act: 1%

What do the screens show for `COc1ccc2c(c1)CCc1c(C(=O)Nc3c(C)nn(Cc4ccc(Cl)c(Cl)c4)c3C)noc1-2`?
SMN2 splice enh: -15%; FLuc modulator: -7%

What do the screens show for `COc1cc(/C=N/OCC(=O)NC23CC4CC(CC(C4)C2)C3)ccc1OCc1ccccc1`?
ELG1 genotox: 11%; Rab9 promoter act: 16%; FLuc modulator: 15µM*; NPC1 promoter act: 11%

Results for Cc1nnc(SCC(=O)NC2CCCCCC2)n1C(C)C ?
ELG1 genotox: 4%; Rab9 promoter act: 0%; FLuc modulator: -2%; NPC1 promoter act: -5%

Results for COc1cc([N+](=O)[O-])ccc1N=Nc1c(N)[nH]n(-c2ccccc2)c1=O ?
SMN2 splice enh: 27%; ELG1 genotox: 1%; Rab9 promoter act: inconclusive; FLuc modulator: inconclusive; NPC1 promoter act: 11%

Results for CN1CCN(C(=O)c2cc(-c3ccco3)on2)CC1 ?
SMN2 splice enh: 23%; ELG1 genotox: 22%; Rab9 promoter act: 4%; FLuc modulator: inconclusive; NPC1 promoter act: 13%

How did O=C(c1ccc(Cl)cc1)N1CCCCC(Sc2nnc(-c3ccc4c(c3)OCO4)o2)C1=O (configuration not stated) do in these assays?
SMN2 splice enh: -87%; ELG1 genotox: inconclusive; Rab9 promoter act: inconclusive; FLuc modulator: 1.9µM*; NPC1 promoter act: inconclusive

What do the screens show for `Cc1ccc(NC(=O)CN(C)C(=O)c2cc(-c3ccco3)nc3ccccc23)cc1`?
ELG1 genotox: -4%; Rab9 promoter act: 1%; FLuc modulator: 24µM*; NPC1 promoter act: -4%

Results for CCOC(=O)c1[nH]c(C)c(C(=O)NCc2ccccc2Cl)c1C ?
FLuc modulator: 3%

How did NC(=O)[C@H]1CC2(CC(c3cccc(NC(=O)COc4ccc(Cl)cc4)c3)=NO2)CN1C(=O)C(c1ccccc1)c1ccccc1 (some centres not stated) do in these assays?
ELG1 genotox: -9%; Rab9 promoter act: -15%; FLuc modulator: inconclusive; NPC1 promoter act: -8%

How did O=C(Nc1ccccc1)C1Cc2ccccc2CN1C(=O)c1ccco1 (configuration not stated) do in these assays?
SMN2 splice enh: 14%; ELG1 genotox: 16%; Rab9 promoter act: 14%; FLuc modulator: 19µM*; NPC1 promoter act: 9%

Results for COc1ccc(/C=C(\C#N)C(=O)OCC(=O)Nc2ccc(-c3nc4ccc(C)cc4s3)cc2)cc1 ?
SMN2 splice enh: 2.5µM*; ELG1 genotox: 0.65µM*; Rab9 promoter act: 0.4µM*; FLuc modulator: 1.7µM*; NPC1 promoter act: 0.45µM*

Results for CC(C)COc1ccc(/C=C2/Sc3ccccc3C2=O)cc1 ?
SMN2 splice enh: inconclusive; ELG1 genotox: inconclusive; Rab9 promoter act: 22%; FLuc modulator: 1.3µM*; NPC1 promoter act: inconclusive

What do the screens show for `O=C(/C=C/c1ccccc1)NCCC1=CCCCC1`?
SMN2 splice enh: 11µM*; ELG1 genotox: inconclusive; Rab9 promoter act: 2.8µM*; FLuc modulator: 9.5µM*; NPC1 promoter act: inconclusive

How did O=C(Nc1ccon1)c1ccc2c(c1)OCO2 do in these assays?
SMN2 splice enh: inconclusive; ELG1 genotox: inconclusive; Rab9 promoter act: inconclusive; FLuc modulator: inconclusive; NPC1 promoter act: 27%

How did CCCc1nc2ccccc2c(C(=O)OCC(=O)N2CCc3ccccc32)c1CC do in these assays?
SMN2 splice enh: -51%; ELG1 genotox: -13%; Rab9 promoter act: -2%; FLuc modulator: inconclusive; NPC1 promoter act: -1%

What do the screens show for `CC(C)(C)c1ccc(OCC(=O)N2CCN(c3ccccn3)CC2)cc1`?
ELG1 genotox: -3%; Rab9 promoter act: -1%; FLuc modulator: 12µM*; NPC1 promoter act: 6%

Results for COc1ccccc1NC(=O)Nc1ccc(Cc2ccncc2)cc1 ?
SMN2 splice enh: -3%; ELG1 genotox: 6%; Rab9 promoter act: 13%; FLuc modulator: 17µM*; NPC1 promoter act: 5%
